From PubChem BioAssay (NCATS)
Results filed as inconclusive are left out. The source made the active and inactive calls. Calls follow the shape of the dose curve; as a rule, active = well fitted curve in the direction sought with a large enough effect; inconclusive = small, poorly fitted or top-dose-only effect, or another doubt; inactive = no such curve, though single readings can be large; an effect the other way counts as inactive or inconclusive.

Assays:
NIH3T3 = assay: qHTS assay to identify novel small-molecules to repurpose for Merkel cell carcinoma treatment (AID 1296009); conditions: MCC and control cell lines, CellTiter-Glo viability, 72 h; at 44.8 µM (top of the series) unless noted; also: nearly all actives have a fitted effect of over 60% in size
Summary of the method: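 qHTS format: cells treated with library compounds in DMSO across 8 (NPC) or 11 (MIPE) concentrations. Readout after 72 hr at 37 degree celsius was CellTiter-Glo luminescence.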

C33A = assay: Primary qHTS to identify gynecologic anti-cancer compounds using libraries of approved drugs and bioactive compounds (AID 1345084); conditions: Gynecologic cancer cell panel viability, ATPlite luminescence, 48 h; series mostly up to 57.5 µM; also: nearly all actives have a fitted effect of over 55% in size
Summary of the method: (§1)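 Five-concentration response, 48 h; readout is ATP-driven luciferase luminescence.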

CAOV3 = assay: as above; conditions: Gynecologic cancer cell panel viability, ATPlite luminescence, 48 h; series mostly up to 57.5 µM
Summary of the method: as §1

CASKI = assay: as above; conditions: Gynecologic cancer cell panel viability, ATPlite luminescence, 48 h; series mostly up to 57.5 µM
Summary of the method: as §1

Es-2 = assay: as above; conditions: Gynecologic cancer cell panel viability, ATPlite luminescence, 48 h; series mostly up to 57.5 µM
Summary of the method: as §1

HeLa = assay: as above; conditions: Gynecologic cancer cell panel viability, ATPlite luminescence, 48 h; series mostly up to 57.5 µM
Summary of the method: as §1

Hek293T = assay: as above; conditions: Gynecologic cancer cell panel viability, ATPlite luminescence, 48 h, control line for the selectivity index; series mostly up to 57.5 µM
Summary of the method: as §1

JEG-3 = assay: as above; conditions: Gynecologic cancer cell panel viability, ATPlite luminescence, 48 h; series mostly up to 57.5 µM
Summary of the method: as §1

OV90 = assay: as above; conditions: Gynecologic cancer cell panel viability, ATPlite luminescence, 48 h; series mostly up to 57.5 µM
Summary of the method: as §1

PA-1 = assay: as above; conditions: Gynecologic cancer cell panel viability, ATPlite luminescence, 48 h; series mostly up to 57.5 µM
Summary of the method: as §1

SKOV3 = assay: as above; conditions: Gynecologic cancer cell panel viability, ATPlite luminescence, 48 h; series mostly up to 57.5 µM
Summary of the method: as §1

Tov-21-G = assay: as above; conditions: Gynecologic cancer cell panel viability, ATPlite luminescence, 48 h; series mostly up to 57.5 µM
Summary of the method: as §1

Tov112D = assay: as above; conditions: Gynecologic cancer cell panel viability, ATPlite luminescence, 48 h; series mostly up to 57.5 µM
Summary of the method: as §1

Measured: Potency

O=C(O)c1cc(C(F)(F)F)ccc1N1CC[C@H](OCc2ccccn2)C1
inactive: all assays above

C=C1CC[C@@H]2C(C)(C)CCC[C@@]2(C)[C@@H]1CC/C(=C/C(=O)OC)COC(C)=O
inactive: all assays above

COc1ccc(O[C@@H]2O[C@H](CO)[C@@H](O)[C@H](O)[C@H]2O)cc1OC
inactive: all assays above

CCC1=C(C)C(=O)C(C)CC12C(=O)CCC2C(=O)O (stereo not drawn)
inactive: all assays above

O=C(/C=C/c1ccc(O)c(O)c1)OC[C@H]1O[C@@H](OC2CCCCC2O)[C@H](O)[C@@H](O)[C@@H]1O (stereo partly drawn)
inactive: NIH3T3 inactive [at 17.4 µM] | C33A | CAOV3 | CASKI | Es-2 | HeLa | Hek293T | JEG-3 | OV90 | PA-1 | SKOV3 | Tov-21-G | Tov112D

COc1cnc(-n2cnc(C)n2)c2[nH]cc(C(=O)C(=O)N3CCN(C(=O)c4ccccc4)CC3)c12
inactive: all assays above

CC1(C(=O)O)CCCC2(C)C3CCC4CC3(CCC12)CC4C(=O)O (stereo not drawn)
inactive: all assays above

CC1=C2C(=O)C=C(CO)C2[C@H]2OC(=O)[C@H](C)[C@@H]2[C@@H](OC(=O)Cc2ccc(O)cc2)C1 (stereo partly drawn)
inactive: NIH3T3 inactive [at 17.4 µM] | C33A | CAOV3 | CASKI | Es-2 | HeLa | Hek293T | JEG-3 | OV90 | PA-1 | SKOV3 | Tov-21-G | Tov112D

C=C(C(=O)O)[C@@H]1CC[C@H](C)[C@@H]2CC(=O)C(C)=C2C1
inactive: all assays above

CC(C)=CCC[C@](C)(O[C@@H]1O[C@H](CO[C@@H]2OC[C@H](O)[C@H](O)[C@H]2O)[C@@H](O)[C@H](O)[C@H]1O)[C@H]1CC[C@]2(C)[C@@H]1[C@H](O)C[C@@H]1[C@@]3(C)CC[C@H](O[C@@H]4O[C@H](CO)[C@@H](O)[C@H](O)[C@H]4O[C@@H]4O[C@H](CO)[C@@H](O)[C@H](O)[C@H]4O)C(C)(C)[C@@H]3CC[C@]12C
inactive: NIH3T3 inactive [at 17.4 µM] | C33A | CAOV3 | CASKI | Es-2 | HeLa | Hek293T | JEG-3 | OV90 | PA-1 | SKOV3 | Tov-21-G | Tov112D

C=C[C@@]1(C)CCC2=C([C@H]1OC(C)=O)[C@H](OC(C)=O)CC1[C@](C)(C(=O)OC)CC[C@H](OC(C)=O)[C@]21C (stereo partly drawn)
inactive: NIH3T3 inactive [at 17.4 µM] | C33A | CAOV3 | CASKI | Es-2 | HeLa | Hek293T | JEG-3 | OV90 | PA-1 | SKOV3 | Tov-21-G | Tov112D
